Test results from PubChem BioAssay AID540350 (National Center for Advancing Translational Sciences (NCATS), 2011).
The other results are listed elsewhere or left out. Results filed as inconclusive are left out. Active and inactive are the calls of the source. Calls come from the whole dose curve; as a rule, active = well fitted inhibition curve with a large enough effect; inconclusive = small, poorly fitted or top-dose-only effect; inactive = no such curve, though single readings can be large or run the other way.

These compounds were tested against 4'-phosphopantetheinyl transferase Sfp (Bacillus subtilis (strain 168)) (UniProt P39135) (assay: qHTS Assay for Inhibitos of Bacillus subtilis Sfp phosphopantetheinyl transferase (PPTase): Chemistry Optimization Followup). Conditions: purified Sfp PPTase enzyme activity.
Description: The covalent attachment of a phosphopantetheinyl (4'-PP) arm to a variety of synthases and other proteins is a key posttranslational protein modification. The 4'-PP is installed on the proteins post-translationally from coenzyme A (CoA) on a conserved serine residue by action of phosphopantetheinyl transferase (PPTase) enzymes. Phosphopantetheinylation is essential for synthase activity, and removal of the PPTase gene precludes natural product synthesis in microorganisms, or in the case of fatty acid biosynthesis, renders the organism unviable. PPTase enzymes belong to a distinct structural superfamily. Within bacteria, these enzymes are grouped into two classes based upon primary structure, the AcpS-Type and Sfp-Type PPTases.
Sfp-type PPTases, corresponding to an activator of surfactin production in Bacillus subtilis, are responsible for modifying type I polyketide and nonribosomal peptide synthases of prokaryotes. Sfp-type PPTases are responsible for the activation of a variety of pathogen-associated virulence factors. Among these compounds are toxins such as mycolactone from Mycobacterium ulcerans, siderophores such as vibriobactin from Vibrio cholerae or mycobactin from Mycobacterium tuberculosis, as well as the mycolic acids which form the waxy cell wall of Mycobacteria. The biosyntheses of these natural products are considered attractive targets for drug design.
In search of small molecule Sfp-PPTase inhibitors, a fluorescence quenching assay was developed for detection of Bacillus subtilis Sfp-PPTase enzymatic activity in a miniaturized high-throughput format. The consensus ybbr acceptor peptide […] was N-terminally labeled with Black Hole Quencher-2 (BHQ-2) and used in combination with rhodamine-labeled coenzyme A as a co-substrate.
Inhibition of Sfp-PPTase was detected by recording the fluorescence intensity change over a 30-minute reaction period at a 525 nm excitation and 598 nm emission. Reagents were supplied by Michael Burkart and Timothy Foley, University of California at San Diego.
NIH Chemical Genomics Center [NCGC]
NIH Molecular Libraries Probe Centers Network [MLPCN]
Assay Submitter (PI): Michael Burkart, University of California, San Diego
3 uL of Sfp-PPTase enzyme (final concentration 15 nM) and 1 uL of substrate mixture (final concentration for rhodamine-CoA and BHQ-2-YbbR 5 uM and 12.5 uM, respectively) dispensed in columns 1, 2, 5 - 48. Columns 1 and 2 used to generate neutral control (uninhibited reaction)
Three uL of reagents, consisting of buffer (in columns 3 and 4 as negative control) and Sfp-PPTase (in columns 1, 2, 5 - 48) were dispensed into 1,536-well Greiner black solid bottom plate. Compounds (23 nL) were transferred via Kalypsys pintool equipped with 1,536-pin array. The plate was incubated for 15 min at room temperature, followed by the addition of 1 uL substrate to start the reaction. The plate was then centrifuged at 1000 rpm for 15 seconds, and the fluorescence intensity recorded on a ViewLux High-throughput CCD imager (Perkin-Elmer) using standard BODIPY optics (525 nm excitation and 598 nm emission). The plate was then incubated for 30 minutes, and a second read on the ViewLux was performed. The fluorescence intensity difference over the 30-minute period was used to calculate the respective reaction rate for each well.

Potency, active:
Cc1cc(C)nc(NC(=S)N2CCN(c3ccc(Cl)cc3F)CC2)c1 1.87 µM
Cc1cc(C)nc(NC(=S)N2CCN(c3ccc(Cl)cc3C(F)(F)F)CC2)c1 2.96 µM
Cc1cc(C)nc(NC(=S)N2CCN(c3ccc4nonc4c3)CC2)c1 7.44 µM
Cc1cc(C)nc(NC(=S)N2CCN(c3cccc(C(F)(F)F)c3)CC2)c1 1.67 µM
COc1ccnc(NC(=S)N2CCN(c3ncc(C(F)(F)F)cc3Cl)CC2)c1 2.64 µM
Cc1ccc(N2CCN(C(=S)Nc3cc(C)ccn3)CC2)cc1 6.63 µM
Cc1cc(C)nc(NC(=S)N2CCN(c3cccc(C#N)c3)CC2)c1 5.91 µM
